Reference: PMC10668032, “Altered binding affinity of SIX1-Q177R correlates with enhanced WNT5A and WNT pathway effector expression in Wilms tumor”
The full ranking holds about 33,000 sequences; the median of “e-score” is about -0.053, and the highest 2% start at about 0.38. The sample holds the highest values, similar sequences and a random draw of the others, so the mix is not that of the screen.

The sequences below were run against T1, SIX1 homeodomain (reference allele) (human, UniProt Q15475 108-198) (assay: universal protein binding microarray; Universal all-10-mer PBM (8x60K, AMADID 030236), 300 nM GST-tagged protein, Alexa Fluor 488 anti-GST; buffer, salt, pH and temperature not stated (as in Berger); high values mean tight binding). Details: protein: ivt; tags: N-terminal GST; dsDNA, one strand shown.
T1 sequence: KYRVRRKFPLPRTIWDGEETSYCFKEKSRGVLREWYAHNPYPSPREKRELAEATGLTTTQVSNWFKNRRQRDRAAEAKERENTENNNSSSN
How it was run: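 Binding of GST-tagged homeodomains is given as 8-mer E-scores from the Universal PBM Analysis Suite. The proteins were produced by in vitro transcription/translation, quantified by anti-GST western blot against a recombinant GST standard curve, and applied in duplicate at 300 nM final concentration to universal 'all 10-mer' protein binding microarrays (8×60K format).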

Row | Sequence | binding signal [E-score]
1 | ATACCTGA | 0.3668 ± 0.00206
2 | AATCCGGA | 0.276 ± 0.0325
3 | ATATGCGG | 0.274 ± 0.0261
4 | ATACCGAA | 0.329 ± 0.0172
5 | CAGATATA | 0.263 ± 0.0342
6 | CGATAGCA | 0.206 ± 0.0373
7 | ACTATCGA | 0.263 ± 0.00274
8 | CACCCCTC | 0.251 ± 0.0895
9 | GTATCATA | 0.471 ± 0.013
10 | CCCATATA | 0.309 ± 0.0133
11 | CATATCCC | 0.352 ± 0.0303
12 | ATCATCCG | 0.348 ± 0.0124
13 | ATATGGGC | 0.326
14 | GGATGACC | 0.205 ± 0.0281
15 | ATATTCTC | 0.269 ± 0.0439
16 | CCCGCGGA | 0.205 ± 0.00383
17 | ACACCACT | 0.378 ± 0.0238
18 | ATCAATAA | 0.182 ± 0.0114
19 | ACACCTAG | 0.231 ± 0.0166
20 | TATGATCA | 0.25 ± 0.0234
21 | AATTGTAT | 0.162 ± 0.0456
22 | AGTATCTC | 0.376 ± 0.0377
23 | TACACCGA | 0.361 ± 0.0113

Row | Sequence | binding signal [E-score]
24 | ATATTGTA | 0.294 ± 0.0399
25 | CCGTATGA | 0.217 ± 0.0235
26 | AATACGCC | 0.188 ± 0.0403
27 | GGTGTAGA | 0.317 ± 0.04
28 | ATCATTGC | 0.244 ± 0.0146
29 | GAGTATTA | 0.261 ± 0.103
30 | ATATCTCC | 0.424 ± 0.0218
31 | ACCCGATC | 0.372 ± 0.0497
32 | ACACCGAC | 0.256 ± 0.0314
33 | AGACACCA | 0.329 ± 0.0244
34 | CTGATCAC | 0.204 ± 0.0353
35 | GGTGTTAA | 0.301 ± 0.0173
36 | TATATATA | 0.344 ± 0.0349
37 | ACCGATAG | 0.352 ± 0.018
38 | AAAAGGAT | 0.163 ± 0.102
39 | CCAGATGA | 0.203 ± 0.0127
40 | GAGGATCA | 0.369 ± 0.0176
41 | CTCAAGGA | 0.164 ± 0.0491
42 | ATCGTTTG | 0.196 ± 0.0542
43 | ATCCATTA | 0.244 ± 0.00287
44 | TCGTATAA | 0.194 ± 0.0979
45 | CGATCGGA | 0.24 ± 0.0149
46 | ATCGTCAC | 0.279 ± 0.00711

Row | Sequence | binding signal [E-score]
47 | TCAGATGA | 0.3071 ± 0.00299
48 | GTATCGAC | 0.405 ± 0.0127
49 | ATACTATA | 0.371 ± 0.0468
50 | ATATGATC | 0.378 ± 0.0179
51 | AATATTAA | 0.187 ± 0.0103
52 | CGGTGTTA | 0.312 ± 0.0102
53 | CCCCTCTC | 0.161 ± 0.0741
54 | ATACACCA | 0.389 ± 0.0166
55 | TATCGCGA | 0.395 ± 0.0175
56 | TCCATACA | 0.166 ± 0.0645
57 | ATCCAAGA | 0.155 ± 0.0124
58 | CTGCGATC | 0.322 ± 0.0185
59 | CGGTATGA | 0.225 ± 0.00643
60 | AGTTGGTG | 0.191 ± 0.00358
61 | ATACGGCC | 0.344 ± 0.0108
62 | CGATCTTC | 0.288 ± 0.0189
63 | GTATCCAA | 0.421 ± 0.0174
64 | CACTAATA | 0.215 ± 0.00278
65 | GGGATCAC | 0.445 ± 0.0186
66 | CCAATCCG | 0.224 ± 0.0167
67 | GGTATTCA | 0.3 ± 0.0073
68 | CTCCGATA | 0.314 ± 0.00415
69 | TATGGGGA | 0.232 ± 0.0667

Row | Sequence | binding signal [E-score]
70 | CAGTGATA | 0.417 ± 0.0231
71 | AAATGATC | 0.321 ± 0.107
72 | CTAGACAC | 0.158 ± 0.012
73 | TAGCGATA | 0.3796 ± 0.0024
74 | ATCGCCCC | 0.253 ± 0.0184
75 | GATACACA | 0.3539 ± 0.00325
76 | TGATCACA | 0.254 ± 0.0125
77 | ATACTCAG | 0.35 ± 0.0154
78 | AAGGTGTC | 0.373 ± 0.0231
79 | ATATCGGG | 0.4018 ± 0.00171
80 | TACTCGCA | 0.154 ± 0.0249
81 | CGATCCCA | 0.346 ± 0.0579
82 | ACACCGGG | 0.301 ± 0.000651
83 | GATAGCAC | 0.236 ± 0.0609
84 | TATCGAGA | 0.293 ± 0.0133
85 | CGGTTTCA | 0.152 ± 0.0123
86 | AGGTATCC | 0.461 ± 0.0111
87 | CCTGGATA | 0.313 ± 0.0384
88 | CGGTGTAA | 0.257 ± 0.00735
89 | CTATACCA | 0.245 ± 0.018
90 | AATCCGCG | 0.1997 ± 0.000431
91 | CATACACC | 0.256 ± 0.0714
92 | CTCGTATC | 0.367 ± 0.0253

Row | Sequence | binding signal [E-score]
93 | ACACCTCG | 0.3009 ± 0.00176
94 | TCGATCCA | 0.152 ± 0.142
95 | ATACCCAA | 0.401 ± 0.0166
96 | CTATCAAC | 0.29 ± 0.0532
97 | GATAAAAC | 0.164 ± 0.00658
98 | AGATACCC | 0.4684 ± 0.00214
99 | CGATATCC | 0.476 ± 0.0109
100 | CACCGGCA | 0.188 ± 0.0219
101 | GAATACCA | 0.278 ± 0.0281
102 | CGGTGATA | 0.4094 ± 0.00389
103 | GGAATACC | 0.295 ± 0.024
104 | ATAATACA | 0.302 ± 0.0417
105 | CACCCCAC | 0.263 ± 0.128
106 | CGTATCGC | 0.453 ± 0.00646
107 | TGTATCAA | 0.41 ± 0.0207
108 | TGACCCCA | 0.198 ± 0.0237
109 | ATCGTAGA | 0.193 ± 0.0118
110 | AGATACAT | 0.329 ± 0.00303
111 | ATGGCATC | 0.155 ± 0.0404
